Pf apPOL inh: Pf-apPOL DNA polymerase inhibition | Recombinant Pf-apPOL, molecular beacon fluorescence, 1.5 h | inhibition, % at 10 µM | 210,000 compounds, 0.25% hits | AID 1794808
mHTT CaM bind: mHTT-calmodulin interaction abrogation | P42858 | AlphaScreen His-mHTT/GST-CaM binding, luminescence | inhibition, % at 15 µM | 190,000 compounds, 3.6% hits
Large screens that a line does not name were inactive; ! = a repeat was not active. Only some compounds are listed: those with a hit (about 3.5% of all), similar ones and a draw of the others. Rule as the data show it: active = inhibition above about 50%; inactive = the rest.

Oc1c(Cl)cc(Cl)cc1C=NNC(=S)NC1CC2CCC1C2 (stereo not given)	none (no result: mHTT CaM bind)
CCn1ccc2oc(C)c(C(=O)N3CCN(C4CCCCC4)CC3)c2c1=O	none
COCCN1C(=O)c2ccccc2C(C(=O)Nc2cc(C)ccn2)C1c1cn(C)c2ccccc12 (stereo not given)	mHTT CaM bind 54
O=C1Nc2ccc(Br)cc2/C1=C/C1CC=CCC1 (stereo not given)	mHTT CaM bind 51
C(=NN=Cc1cccnc1)c1cccnc1	none (no result: mHTT CaM bind)
COc1ccc(NC(=O)C2CCc3sc(C(=O)N4CCCC4)cc3C2)cc1F (stereo not given)	none
Cc1cc(OCC(=O)NN)ccc1Cl	none
O=S(=O)(CCCOc1ccc2c(c1)OCO2)NCc1ccccn1	none
COc1cc(C2Nc3cccc4cccc(c34)N2)cc(OC)c1OC	none
CC1CCc2noc(NC(=O)C(C)C)c2C1 (stereo not given)	none
CCN1CCN(c2ncc3c(n2)CCN(Cc2cccc(Cl)c2)C3)CC1	mHTT CaM bind 78
CCc1ccc(NC(=O)C2CCCN(c3nnc4ccccn34)C2)cc1 (stereo not given)	mHTT CaM bind 56
COc1ccc2oc(=O)c(C(=O)Nc3ccccc3Oc3ccccc3)cc2c1	none
Clc1ccc(Nc2nc(Oc3ccccc3)nc(N3CCOCC3)n2)cc1	none
O=C(NCCCN1CCCC1=O)c1ccc(N2CCNC(c3ccccc3)C2)nc1 (stereo not given)	none
CCN1C(=O)COc2ccc(-c3noc(-c4ccc(C(F)(F)F)cc4)n3)cc21	none
Cc1nc2c(C(=O)NCCc3ccc(Cl)cc3)cnn2c(C)c1Cc1ccccc1	mHTT CaM bind 53.0
CC(=O)N1CCc2sc(C(=O)N3CCN(c4ccccc4)CC3)cc2C1	none
CCCCNC(=O)c1cnn2c(C)c(Cc3ccc(F)cc3)c(C)nc12	none
CCOc1ccc(CNc2ccc3c(c2)ncn3C(C)(C)C)cc1	none
COc1cc(NCc2cc(I)c(O)c(OC)c2)cc(OC)c1	mHTT CaM bind 89
COc1ccc2c(c1)CC/C(=C\c1ccc(OC)c(OC)c1OC)C2=O	none
Cc1ccc(C)c(C2=NC3(CCN(C)CC3)NC(c3cc(Cl)ccc3O)C2)c1 (stereo not given)	mHTT CaM bind 98
CCS(=O)(=O)Nc1ccc(Oc2ccc(NS(=O)(=O)CC)cc2)cc1	none
CCCSc1nnc2c(n1)OC(/C=C/c1ccco1)Nc1ccccc1-2 (stereo not given)	mHTT CaM bind 54
C/C(=C\c1ccccc1)CN1CCC(C(=O)N2CCN(c3cccc(C)c3C)CC2)CC1	none
CC(=O)Nc1ccc(NC2=CC(=NS(=O)(=O)c3ccc(C)cc3)c3ccccc3C2=O)cc1	none
CC1(C(=O)NCc2ccccc2)CCCN(C(=O)c2ccccc2Cl)C1 (stereo not given)	none
COc1cc(OC)c2c(c1C(CCN1CCCC1)c1ccc(N(C)C)cc1)OC(=O)CC2c1ccc(N(C)C)cc1 (stereo not given)	mHTT CaM bind 100.3
CS(=O)(=O)NCc1ccc2c(c1)OCO2	none
CCOC(=O)C(C#N)=CNN(C)c1ccccc1[N+](=O)[O-]	none (no result: mHTT CaM bind)
COC(=O)c1ccc(OCC2c3cc(OC)c(OC)cc3CCN2C(=O)C2CC2)cc1 (stereo not given)	none
COc1cccc(C2C3=C(Nc4ncnn42)c2ccccc2OC3c2ccc(OC)c(OC)c2)c1 (stereo not given)	none
COc1cccc(C(=O)NC(c2ccco2)c2cc(Cl)c3cccnc3c2O)c1 (stereo not given)	mHTT CaM bind 80
O=c1c(-c2ccccc2)c(O)nc2ccccn12	none (no result: mHTT CaM bind)
Cc1cc(C)c2sc(N(CCN(C)C)C(=O)c3ccccc3[N+](=O)[O-])nc2c1	mHTT CaM bind 83.8
NNC(=O)C1CCN(Cc2cccnc2)CC1	none (no result: mHTT CaM bind)
CS(=O)(=O)c1ccc(N2CC(c3nnc(NC(=O)c4cccs4)o3)CC2=O)cc1 (stereo not given)	mHTT CaM bind 53
O=S(=O)(c1ccc2[nH]c3c(c2c1)CCCC3)N1CCCc2ccccc21	mHTT CaM bind 76.7
C=CCSc1nnc(-c2ccccc2N)c(=O)[nH]1	mHTT CaM bind 99.1!
CCCCN1C(=O)C(C)(C(=O)Nc2ccc(CC)cc2)Oc2cccnc21 (stereo not given)	none
CCOc1ccccc1N1C=C(C#N)S(=O)(=O)c2c(F)cccc21	none
CC(=O)NC(c1ccccc1C)c1ccc2cccnc2c1O (stereo not given)	mHTT CaM bind 100
COc1cccc(C2=NC(C)(CC(C)C)NC(c3ccccc3O)C2)c1 (stereo not given)	mHTT CaM bind 98.0
COc1ccc(-n2c(C)c3c(C)nnc(C)c3c2C)cc1OC	none
O=C(CSc1nc2ccccc2o1)Nc1ccccc1[N+](=O)[O-]	mHTT CaM bind 55
O=[N+]([O-])c1ccc(C2Nc3c(cccc3C(F)(F)F)C3C=CCC32)cc1 (stereo not given)	none
CCC(=O)Nc1ccc(NC(=O)COc2ccc(C)c(C)c2)cc1	none
COc1cccc(CN2COc3ccc4c(c3C2)OC(=Cc2cc(OC)c(OC)c(OC)c2)C4=O)c1	none
O=Cc1cn(CC(=O)N2CCc3ccccc3C2)c2ccc(Br)cc12	none
COc1ccc(-c2nc3cccnc3n2C2CCN(C(=O)c3ccc(C)s3)C2)cc1 (stereo not given)	mHTT CaM bind 65
O=C(O)c1ccc(NC2=CC(=NS(=O)(=O)c3ccc(Cl)cc3)c3ccccc3C2=O)cc1	mHTT CaM bind 82
Cc1ccc2c(c1)/C(=C/c1ccc(Br)cc1)C(=O)N2	none
